From the supplement of paper PMC12669032
Unmarked numbers belong to inactive results.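 Rule for the calls: active = AUC reduced over 20% with Padj below 0.05 in at least 2 of 3 replicates; inactive = otherwise.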

Legend:
Assay in all cases: growth AUC relative to DMSO control (median of replicates) (fraction); higher = more growth (less inhibition), active = hit call of the paper
Settings in all cases: 20 µM; 24 h
[1] = system: Akkermansia muciniphila
In short: (§1)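 OD600 was recorded every hour for 24 h in anaerobic monocultures of gut bacteria kept at 37 °C in mGAM, seeded at OD600 0.05 and given 20 µM compound in 1% DMSO. The area under each growth curve was scaled to the plate median of solvent-only wells, or to row and column medians for the industrial chemical plate. Before this step, the minimum OD was set to 0. Reported values are medians of three biological replicates run on separate days.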

[2] = system: Bacteroides caccae
In short: as §1

[3] = system: Bacteroides clarus
In short: as §1

[4] = system: Bacteroides dorei
In short: as §1

[5] = system: Bacteroides stercoris
In short: as §1

[6] = system: Bacteroides thetaiotaomicron
In short: as §1

[7] = system: Bacteroides uniformis
In short: as §1

[8] = system: Bifidobacterium longum subsp. longum
In short: as §1

[9] = system: Clostridium difficile
In short: as §1

[10] = system: Collinsella aerofaciens
In short: as §1

[11] = system: Coprococcus comes
In short: as §1

[12] = system: Escherichia coli ED1a
In short: as §1

[13] = system: Escherichia coli IAI1
In short: as §1

[14] = system: Eubacterium rectale
In short: as §1

[15] = system: Fusobacterium nucleatum subsp. animalis
In short: as §1

[16] = system: Lactobacillus gasseri
In short: as §1

[17] = system: Lactobacillus paracasei
In short: as §1

[18] = system: Odoribacter splanchnicus
In short: as §1

[19] = system: Parabacteroides distasonis
In short: as §1

[20] = system: Parabacteroides merdae
In short: as §1

Row | SMILES | growth AUC [1] | growth AUC [2] | growth AUC [3] | growth AUC [4] | growth AUC [5] | growth AUC [6] | growth AUC [7] | growth AUC [8] | growth AUC [9] | growth AUC [10] | growth AUC [11] | growth AUC [12] | growth AUC [13] | growth AUC [14] | growth AUC [15] | growth AUC [16] | growth AUC [17] | growth AUC [18] | growth AUC [19] | growth AUC [20]
1 | COc1ccccc1N | 1 | 1.02 | 1.04 | 1.01 | 1.16 | 1.02 | 1.02 | 1.05 | 1.01 | 1.02 | 0.993 | 1 | 1 | 1.08 | 1.04 | 1.02 | 1.02 | 1.16 | 1.28 | 1.02
2 | CCOc1ccccc1OS(=O)(=O)NC(=O)Nc1nc(OC)cc(OC)n1 | 1.02 | 1.05 | 0.972 | 1.05 | 0.901 | 1.01 | 0.993 | 0.967 | 1.13 | 1.03 | 1.01 | 1.01 | 1.01 | 0.938 | 1 | 1.11 | 0.736 | 1.15 | 1.02 | 1.02
3 | CCNc1nc(NC(C)C)[nH]c(=O)n1 | 0.993 | 1 | 1.02 | 1.04 | 0.998 | 1 | 1.07 | 0.962 | 1.05 | 1.02 | 0.992 | 1.03 | 1.05 | 0.992 | 1.06 | 1.03 | 0.963 | 0.994 | 1.02 | 1
4 | O=C(O)c1cc(Oc2ccc(C(F)(F)F)cc2Cl)ccc1[N+](=O)[O-] | 1.01 | 1.04 | 0.925 | 0.916 | 0.84 | 1.02 | 0.985 | 1.06 | 0.966 | 0.956 | 0.967 | 0.992 | 0.948 | 1.06 | 0.957 | 0.95 | 0.966 | 1.03 | 0.896 | 0.971
5 | CNC(=O)Oc1ccccc1OC(CCl)OC (stereo not given) | 1.17 | 0.941 | 1.06 | 0.955 | 1.23 | 1.02 | 0.982 | 1.02 | 1.03 | 1.07 | 1.01 | 1.02 | 1.02 | 1.16 | 1.19 | 1.04 | 1.04 | 1.05 | 0.988 | 1.06
6 | O=S1OCC2C(CO1)C1(Cl)C(Cl)=C(Cl)C2(Cl)C1(Cl)Cl (stereo not given) | 1.08 | 1 | 0.962 | 0.999 | 0.779 | 0.976 | 0.874 | 1.04 | 0.992 | 0.971 | 1.03 | 1.02 | 1.04 | 1.08 | 1.13 | 0.763 | 1.05 | 1.03 | 1.1 | 0.951
7 | CCCN(CCC)c1c([N+](=O)[O-])cc(C(C)C)cc1[N+](=O)[O-] | 1.12 | 1.01 | 0.978 | 0.994 | 0.991 | 0.962 | 1.03 | 1.02 | 0.991 | 0.99 | 1.06 | 1.02 | 0.996 | 1.02 | 1 | 0.941 | 1.09 | 0.989 | 0.932 | 0.984
8 | CCOP(=S)(OCC)Oc1ccc([N+](=O)[O-])cc1 | 1.09 | 0.963 | 1 | 1.02 | 1.05 | 0.972 | 0.959 | 1.03 | 1 | 1.03 | 0.997 | 1 | 0.979 | 1.09 | 1.11 | 0.98 | 1.04 | 1.02 | 0.964 | 0.994
9 | COP(=S)(OC)Oc1ccc(S(N)(=O)=O)cc1 | 1.02 | 1.03 | 0.995 | 1 | 0.984 | 0.984 | 1.02 | 0.969 | 0.992 | 0.984 | 1.01 | 0.976 | 0.999 | 0.901 | 0.998 | 1.06 | 1.05 | 1 | 0.992 | 1.01
10 | CNC1=C(c2cccc(C(F)(F)F)c2)C(=O)C(c2ccccc2)O1 (stereo not given) | 0.993 | 1.02 | 0.953 | 1.01 | 1.01 | 0.986 | 0.972 | 0.888 | 1.08 | 1.02 | 1.06 | 0.998 | 0.992 | 1 | 0.969 | 0.985 | 0.781 | 1.07 | 0.951 | 0.969
11 | CCS(=O)Cc1ccccc1OC(=O)NC (stereo not given) | 1.22 | 0.98 | 0.986 | 0.943 | 0.992 | 1 | 0.945 | 0.966 | 0.979 | 0.977 | 1.01 | 0.977 | 0.971 | 1.11 | 1.05 | 0.854 | 1.01 | 0.975 | 0.8 | 0.997
12 | [CH3][Hg][Cl] | 0.749 | 0.912 | 0.837 | 0.96 | 0.903 | 0.679 (active) | 0.77 (active) | 0.868 | 0.902 | 1.01 | 0.816 | 1.04 | 1.06 | 0.872 | 0.956 | 0.99 | 1.04 | 0.684 (active) | 0.918 | 0.892
13 | Clc1ccccc1Cl | 0.952 | 1.02 | 1.02 | 0.992 | 0.991 | 0.986 | 1.03 | 1.11 | 0.996 | 0.975 | 1.02 | 0.971 | 0.994 | 0.972 | 0.975 | 0.948 | 1.02 | 0.95 | 0.996 | 1.01
14 | CCCCCCCCSC(=O)Oc1cc(Cl)nnc1-c1ccccc1 | 1.01 | 0.983 | 0.983 | 0.99 | 0.981 | 1.02 | 0.91 | 0.966 | 0.981 | 0.973 | 0.98 | 0.976 | 0.972 | 0.868 | 0.914 | 1.02 | 1.04 | 0.905 | 0.99 | 0.967
15 | CCCSP(=O)(OCC)Oc1ccc(Br)cc1Cl (stereo not given) | 0.944 | 0.864 | 0.95 | 0.985 | 1.17 | 0.901 | 0.881 | 1.06 | 1.03 | 0.972 | 1.01 | 1.01 | 1.04 | 0.993 | 1.11 | 0.976 | 1.1 | 1.04 | 0.871 | 0.994
16 | O=C(O)C(F)(F)C(F)(F)C(F)(F)C(F)(F)C(F)(F)C(F)(F)F | 0.965 | 1.03 | 1 | 1.01 | 1 | 1 | 1.02 | 1.04 | 1 | 1.02 | 1 | 0.998 | 1 | 1.01 | 0.955 | 1.03 | 1.01 | 1 | 1.08 | 1.03
17 | COP(=S)(OC)Oc1ccc(C#N)cc1 | 1.1 | 1 | 1.03 | 1.04 | 1.02 | 0.989 | 1.04 | 1.01 | 1.03 | 1.01 | 1.04 | 1.04 | 1.02 | 1.11 | 1.04 | 1.03 | 1 | 1.02 | 1.07 | 1
